This is a sample that favours compounds with a hit; in the whole collection about 0.35% have one here.
GRP78 ERSR act: inducers of ER stress response in human glioma cells; U87-MG GRP78 promoter luciferase reporter, 16 h; Potency, µM, for inactives: at the top dose activation, actives largely listed as activators; 420,000 tested, 0.02% active; note: series mostly up to about 76 µM; % of control where 0% means no effect; nearly all actives have a fitted effect of over 35% in size
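Stably transfected U87-MG glioma cells carrying a GRP78-based luciferase sensor; 16 h compound incubation. Luminescence end-point read 10 min after Bright-Glo addition at room temperature.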
Vif-APOBEC3F blk: Vif-A3F binding inhibition; HeLa A3F-eYFP + Vif (tagged APOBEC3F with the HIV-1 protein that degrades it), YFP fluorescence increase; Potency, µM (titrated, usually from 46.1 µM), without a hit: at the highest dose activity, negative = active; 390,000 tested, 0.2% active; note: % of control where 0% means no effect; nearly all actives have a fitted effect of over 65% in size
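HeLa cells stably expressing A3F-eYFP plus Vif, plated and incubated overnight at 37 deg C, then exposed to compounds overnight at 37 deg C. Blocked degradation read as raised yellow fluorescence (Ex 488/Em 500-530).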
Vif-APOBEC3G blk: blocks the Vif interaction with human APOBEC3G; Q9HC16; HeLa A3G-eYFP + Vif (tagged APOBEC3G with the HIV-1 protein that degrades it), YFP fluorescence, overnight; Potency, µM (top dose mostly 46.1 µM), without a hit: at the top dose activity, negative = active, hits mostly inhibitors; 410,000 tested, 0.076% active; AID 602310; note: % is set by controls: 0 for no effect and ±100 for the full control effect; nearly all actives have a fitted effect of over 60% in size
Target sequence (Q9HC16 whole entry, looked up): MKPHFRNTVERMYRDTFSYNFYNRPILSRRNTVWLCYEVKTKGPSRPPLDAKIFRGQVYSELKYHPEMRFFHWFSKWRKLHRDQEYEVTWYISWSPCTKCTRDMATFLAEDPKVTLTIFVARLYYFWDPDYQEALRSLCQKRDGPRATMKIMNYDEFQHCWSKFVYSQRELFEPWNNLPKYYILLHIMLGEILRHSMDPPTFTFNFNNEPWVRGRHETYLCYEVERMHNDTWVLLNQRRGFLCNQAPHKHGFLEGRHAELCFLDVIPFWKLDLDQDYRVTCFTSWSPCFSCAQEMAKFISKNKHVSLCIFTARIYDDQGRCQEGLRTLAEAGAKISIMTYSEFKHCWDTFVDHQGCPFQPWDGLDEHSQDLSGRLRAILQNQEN
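Read-out is eYFP fluorescence (Ex 488/Em 500-530) from Vif-expressing HeLa A3G-eYFP cells; more signal means A3G escaped Vif-mediated degradation. Cells plated overnight, compound pinned in, incubated overnight at 37 deg C.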
Epigenetic reg: derepresses silenced GFP reporter in murine cells; AID 1865; murine LDR cells, GFP reporter derepression, 30 h; Potency, µM (series often up to 53.9 µM), for inactives: top-dose GFP activation, actives largely listed as activators; 280,000 tested, 0.2% active; note: % of control where 0% means no effect; nearly all actives have a fitted effect of over 60% in size
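Derepression of a silenced CMV-GFP reporter in murine LDR cells is scored by enumerating GFP-positive cells with a laser-scanning microplate cytometer after 30 hours of treatment at 37 C.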
The depositor's hits bear a star; i = inactive; ? = inconclusive; · = no result given; ! = not active in a repeat; [ ] = dose if it differs, or a comment. Calls come from the whole dose curve; as a rule, active = well fitted curve in the direction sought with a large enough effect; inconclusive = small, poorly fitted or top-dose-only effect, or another doubt; inactive = no such curve, though single readings can be large; an effect the other way counts as inactive or inconclusive. Potency is the fitted concentration of half-maximal effect.

SMILES | GRP78 ERSR act | Vif-APOBEC3F blk | Vif-APOBEC3G blk | Epigenetic reg
CCOC(=O)/C=c1/s/c(=C\c2c(OC)ccc3ccccc23)c(=O)n1CC(=O)NCC1CCCO1 (centres undefined) | -4% | ? | 11µM* | ·
CC(C)N1CCc2c(sc(NC(=O)c3ccc(S(=O)(=O)N4CCc5ccccc54)cc3)c2C(N)=O)C1 | -11% | 6.3µM* | 20µM* | ?
C[C@H](N=C(NC#N)Nc1ccncc1)C(C)(C)C | -1% | · | · | 1%
CCN(c1ccccc1)S(=O)(=O)c1nnc(NC(=O)C2CCCCC2)s1 | 0% | -4% | -5% | 0%
COc1ccc(CCNC(=O)c2cnn3c2NC(=C2CC2)C=C3C(F)F)cc1OC | -3% | · | -16% | ·
Nc1[nH]c2cc([N+](=O)[O-])ccc2c1-c1ccccn1 | 2% | 10µM* | ? | ·
CN1/C(=C\C=C2/SC(=S)NC2=O)C(C)(C)c2ccccc21 | -3% | ? | 7.9µM* | ?
CS(=O)(=O)Nc1ccc(C2=NN(S(C)(=O)=O)C(c3ccc4nccnc4c3)C2)cc1 (centres undefined) | 1% | 22µM* | ? | 0%
CN(C)c1ccc(S(=O)(=O)NCC(=O)NCCC2=CCCCC2)cc1[N+](=O)[O-] | -4% | 2% | 2% | ·
Cc1ccc(S(=O)c2ccc([N+](=O)[O-])c3nonc23)cc1 (centres undefined) | -4% | 22µM* | ? | ·
Cc1cccc2cc3c(N)c(C(=O)Nc4ccc(N5CCOCC5)cc4)sc3nc12 | -2% | ? | 13µM* | ?
CC(C)Cc1nnc(NC(=O)CCC(=O)N2CCN(c3ccc(F)cc3)CC2)s1 | -3% | -7% | 0% | ·
Cc1ccc(NC2=C(Cl)C(=O)OC2OC(=O)c2ccccc2)c(C)c1 (centres undefined) | -7% | -2% | 4% | 16µM*
CCN(CC)c1ccc(/C=C/c2cccc[n+]2C)c(OC)c1 | -6% | -530% | 7.9µM* | ·
CC(C)c1cccc(-c2ccc3c(c2)S(=O)(=O)c2cccc(C(=O)NCc4ccccc4)c2C3=O)c1 | -6% | 10µM* | 2% | ·
O=C(NCc1cc(C(F)(F)F)ccc1Cl)c1cccc2c1C(=O)c1ccc(N3CCOCC3)cc1S2(=O)=O | -5% | 10µM* | 3% | ·
O=C(CN1c2cccc3cccc(c23)S1(=O)=O)Nc1ccc(S(=O)(=O)N2CCOCC2)cc1 | -3% | 22µM* | -5% | -1%
CC(NC(=O)c1cc2ccccc2o1)C(=O)O (centres undefined) | -3% | 1% | 1% | 1%
CN1CCN(c2ccc(S(=O)(=O)N3CCCCC3)cc2NC(=O)CSCc2ccccc2)CC1 | -6% | -6% | 1% | ·
Cc1ccc(S(=O)(=O)c2cnc(SCC(=O)Nc3ccccc3C(F)(F)F)[nH]c2=O)cc1C | -5% | 0% | -3% | 12%
C[C@H]1COC(=O)[C@H]2CCCN2C(=O)[C@@H](C)COC(=O)[C@H]2CCCN2C1=O | -2% | · | · | 0%[10.1 µM]
COc1ccc(O)c(C(=O)c2coc(=N)c(C(=O)Nc3ccc(SC(F)F)cc3)c2)c1 | 1% | 13µM* | 5% | -4%
CCc1nc2ccc(C(=O)NCc3cccs3)cn2c1N(C)Cc1nccs1 | 0% | · | -4% | ·
COc1ccc(OC)c(NC(=O)Cn2cnc3onc(-c4ccc(Cl)cc4)c3c2=O)c1 | -4% | -9% | 1.3µM* | 12%
Cc1ccc(-c2nc(-c3cc4cccc(OCc5ccc(F)cc5)c4oc3=O)no2)cc1 | -1% | ? | ? | ?
SMILES | GRP78 ERSR act | Vif-APOBEC3F blk | Vif-APOBEC3G blk | Epigenetic reg
CCCCCCCCCC[n+]1ccc(/C=C/c2c(C)[nH]c3ccccc23)cc1 | -12% | · | ? | ·
CCCCNc1c(-c2ccc(OC)c(SC3CCCCC3)c2)nc2cnccn12 | -13% | -17% | -19% | ·
S=C(NC1CCCCC1)N(CCc1ccccc1)CCc1ccccc1 | -3% | 7.1µM* | -1% | -1%
Cc1c(Cc2ccccc2)sc(/N=C/c2c(O)ccc3ccccc23)c1C(N)=O | -4% | 8.9µM* | -28% | 13%
COc1ccc(NCc2cc3cc4c(cc3n(CC(=O)Nc3cc(C)ccc3C)c2=O)OCCO4)cc1 | -3% | 13µM* | ? | 11%
COc1ccc2o/c(=N/NC(=O)c3cccs3)c(C(N)=O)cc2c1 | 3% | ? | 11µM* | 18µM*
COc1ccc2cc(C(=O)C3CCCN(Cc4ccccn4)C3)ccc2c1 (centres undefined) | 1% | 28µM* | -7% | 1%
O=C(NCc1cccc(C(F)(F)F)c1)c1cccc2c1C(=O)c1ccc(N3CCC(Cc4ccccc4)CC3)cc1S2(=O)=O | 2% | 22µM* | ? | ·
Oc1[nH]c2ccccc2c1N=Nc1nncc2ccccc12 | -2% | 1% | -3% | 0%
CCCCCCc1cc2cc(-c3nnc(-c4ccccc4OC)o3)c(=O)oc2cc1O | -2% | ? | 13µM* | ?
O=C(/C=C/c1ccccc1)C1C(=O)c2ccccc2C1=O | 1% | -6% | 2% | 1%
CCCCCNC(=O)C(C#N)c1nc2ccccc2nc1N1CCCC1 (centres undefined) | -2% | 7.1µM* | -17% | 0%
CC(C)(C)C1CCc2c(sc3nc(-c4cc5ccccc5oc4=O)[nH]c(=O)c23)C1 (centres undefined) | -3% | 3% | 4% | 3%
CCOCCCNc1nc2c(C)cccn2c(=O)c1/C=C1\SC(=S)N(C(C)CC)C1=O (centres undefined) | 1% | i | ? | 3.2µM*
CCC(CC)C(=O)NC1CC(=O)N(c2ccc3c(c2)OCCO3)C1 (centres undefined) | -3% | -3% | 3% | 4%
COc1ccccc1N1CC(C)(C)C(=O)N(C(=O)c2ccc(C)cc2)C1=S | 25µM* | -11% | -3% | -1%
CCn1c(=O)c2cc(C(=O)NCCc3cc(OC)ccc3OC)sc2c2ccccc21 | -2% | -5% | -6% | 6%
Cc1nn(C)c(C)c1N1C(=O)c2cccc3c(N)ccc(c23)C1=O | -1% | ? | 9% | -4%
Cc1ccc(SCc2cc(=O)[nH]c(Nc3nc(C)c4ccc(C)cc4n3)n2)cc1 | -4% | 0% | 4% | -1%
Cc1ccc(-c2nc(-c3cc4cccc(OCc5cccc(F)c5)c4oc3=O)no2)cc1 | -2% | 8.9µM* | -29% | ?
O=C(CN(C(=O)CNC(=O)c1ccco1)c1ccccc1F)NC1CCCCC1 | -6% | 6% | 1% | ·
C(=C\c1ccco1)/C1=NN(c2ccccc2)C(c2ccco2)C1 (centres undefined) | 3% | 25µM* | ? | ?
CCC(CO)[n+]1c(C)cc(/C=C2\Sc3ccccc3N2Cc2ccccc2)cc1C (centres undefined) | 3% | 11µM* | 13µM* | ?
Cc1ccccc1NCC(=O)N=Nc1c(O)[nH]c2ccc([N+](=O)[O-])cc12 | -3% | ? | 5µM* | 1%
O=C(NC1CCCCC1)C1CCN(C(=O)c2ccc(Cl)cc2)CC1 | -1% | -6% | 0% | ·
Cc1c(O)cc2c(c1O)C(=O)CC(c1ccccc1)O2 (centres undefined) | 28µM* | 6% | -3% | 0%
COc1ccncc1-c1ccc(C2=CC(=O)CC(C)(C)C2=O)cc1 | 5% | -4% | 2% | ·
CCCC(=O)NC(c1ccc(OC)cc1)c1ccc2cccnc2c1O (centres undefined) | -7% | 11µM* | -15% | 3.5µM*
Cc1onc(-c2ccccc2Cl)c1C(N)=O | -3% | -5% | 2% | -2%
OCCN(Cc1ccccc1)C(=S)NC1CCCCC1 | -3% | 1% | 2% | -2%
